Bioassay records as filed in PubChem BioAssay.
HEK293 cAMP ctrl – qHTS Assay for Agonists of the Thyroid Stimulating Hormone Receptor: Activators of Intracellular cAMP Concentrations in Parental HEK 293; hit rate 2.5% among 73,000; parental HEK293 CNG cAMP sensor, membrane potential fluorescence; Potency, µM (highest dose often 57.1 µM), actives largely listed as activators; further: nearly all actives have a fitted effect of over 55% in size
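Counterscreen for endogenous-receptor signalling: CNG-channel HEK 293 cells report cAMP rise by membrane depolarization. After 60 min dye equilibration with 100 uM RO 20-1724, compounds incubated 30 min before bottom-read fluorescence at 590 nm.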
Casp7 inh – qHTS Assay for Allosteric/Competitive Inhibitors of Caspase-7; P55210; hit rate 0.02% among 75,000; recombinant caspase-7, Ac-DEVD-AFC fluorescence rate; AID 889, 2007; Potency, µM (top dose mostly 57.5 µM), actives largely listed as inhibitors; active means well fitted inhibition curve with a large enough effect in the main read-out, with a control signal flat, not every such curve was filed as active; inconclusive means small, poorly fitted or top-dose-only effect, or a change in a side signal
Casp1 inh – qHTS Assay for Allosteric/Competitive Inhibitors of Caspase-1; P29466; hit rate 0.03% among 75,000; Caspase-1 enzyme, Ac-WEHD-AFC fluorogenic rate; Potency, µM (top dose mostly 57.5 µM), most hits filed as inhibitors; AID 900, 2007
USP2a inh – qHTS Assay for Inhibitors of Ubiquitin-specific Protease USP2a; hit rate 0.1% among 60,000; Potency, µM (top dose mostly 38.3 µM), hits mostly inhibitors; USP2a enzymatic assay, qHTS inhibition; Ubiquitin carboxyl-terminal hydrolase 2 (Homo sapiens), O75604; further: nearly all actives have a fitted effect of over 60% in size
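USP2 core (20nM final) preincubated 30 min RT with compound, then Ub-PLA2 20nM and NBD C6-HPC 20uM final added; buffer 20mM Tris-HCl pH 8.0, 2mM CaCl2. Fluorescence Ex 460/Em 535 read at 0 and 2.5 h; normalized to NEM.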
CRE Fsk mod – Cell signaling CRE-BLA (Fsk stim); CHO CRE-bla reporter (cAMP response element driving beta-lactamase), forskolin EC10, beta-lactamase ratio; Potency, µM (series often up to 38.2 µM), actives largely listed as activators; hit rate 2.5% among 71,000; active means well fitted activation curve with a large enough effect in the signal ratio, with a control signal flat, not every such curve was filed as active; inconclusive means small, poorly fitted or top-dose-only effect, or effect the other way, or a change in a side signal; the % refers to the signal ratio
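AC50 values, positive or negative, reflect shifts in EC10 NKH 477-induced CRE-bla reporter activity in CHO cells. Incubation lasted 3 h at 37 °C before CCF4 substrate (2 h, room temperature) and ratiometric 460/530 nm reading.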
TSHR agonist – qHTS Assay for Agonists of the Thyroid Stimulating Hormone Receptor; Potency, µM (series often up to 57.1 µM), usual class: activators; hit rate 0.48% among 73,000; HEK293-CNG-TSHR cells (CNG channel as cAMP sensor), membrane potential dye, cAMP; Thyrotropin receptor (Homo sapiens), P16473; active means well fitted activation curve with a large enough effect in the main read-out, with a control signal flat, not every such curve was filed as active; inconclusive means small, poorly fitted or top-dose-only effect, or a change in a side signal; inactive means no such curve, though single readings can be large or run the other way; reference of the percent scale not stated here;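 further: the control signal comes from parental cells without the receptor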
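HEK 293 cells stably expressing TSHR and a modified CNG channel, with CNG-only parental cells as counterscreen, were preloaded 60 min at room temperature with membrane potential dye containing 100 uM RO 20-1724. Compound exposure was 30 min, and depolarization was read as fluorescence at 590 nm.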
Hits are given with their value; . = inactive; ? = inconclusive; / = no result shown; [ ] = another dose, or the depositor's remark. Sampled rows, rich in hits. Any-hit rate of the full collection: about 5%. Unless noted, the call rests on the fitted dose curve; in most records, active means well fitted curve in the direction sought with a large enough effect; inconclusive means small, poorly fitted or top-dose-only effect, or another doubt; inactive means no such curve, though single readings can be large; an effect the other way counts as inactive or inconclusive.

SMILES | HEK293 cAMP ctrl | Casp7 inh | Casp1 inh | USP2a inh | CRE Fsk mod | TSHR agonist
CSc1ccc(C2C(C#N)=C(N)Oc3c2ccc(=O)c2c(C)oc(C)c32)cc1 (stereo unspecified) | . | . | . | . | . | .[11.4 µM]
CN(C)S(=O)(=O)c1ccc(S(=O)(=O)N(Cc2ccco2)Cc2ccccc2Cl)cc1 | 12.6µM | . | . | . | . | ?
O=S(=O)(c1ccccc1)N1CCC2(CCN(c3ncccn3)CC2)CC1 | . | . | . | . | . | .
CCOC(=O)c1ccc(Oc2nc(NC(C)(C)C)nc(N(C)C)n2)cc1 | 25µM | . | . | . | . | ?
Cc1ccccc1-c1nc(CN2CCC(C(=O)N3CCC(C(N)=O)CC3)CC2)c(C)o1 | .[11.4 µM] | . | . | / | . | .
CCCCCC1NC(=O)NC1CCCCCC(=O)O (stereo unspecified) | . | . | . | . | . | .
N#Cc1c(N)sc(=S)c2c1CCCC2 | . | . | ? | . | . | .
C=C(C)CNCCN | .[11.4 µM] | .[11.5 µM] | .[11.5 µM] | / | .[7.6 µM] | .[11.4 µM]
COC(=O)c1ccc(Oc2nc(C)cc(Oc3ccccc3)n2)cc1 | . | . | . | . | ? | .
COc1cccc(/C=N/n2c(-c3ccco3)nc3ccccc3c2=O)c1 | 16µM | . | . | . | ? | ?
Cc1oc(-c2ccc(F)cc2)cc1-c1nn2c(-c3ccoc3C)nnc2s1 | 16µM | . | . | ? | ? | ?
N=C(N)SCc1nc(-c2ccc(Cl)cc2)no1 | .[11.4 µM] | .[11.5 µM] | .[11.5 µM] | / | .[7.6 µM] | .[11.4 µM]
COc1cc(C(=O)Nc2nnc(C)s2)cc(OC)c1OC | . | . | . | / | ? | .
COC(=O)NC(CC(C)=O)c1cccc(C)c1 (stereo unspecified) | .[11.4 µM] | .[11.5 µM] | .[11.5 µM] | / | / | .[11.4 µM]
N#C[C@H](c1ccccc1)N1CCCN([C@@H](C#N)c2ccccc2)C1c1ccccc1O (stereo partly specified) | .[11.4 µM] | .[11.5 µM] | .[11.5 µM] | / | .[7.6 µM] | .[11.4 µM]
COC(=O)c1c(NC(=O)c2nc3ccccc3s2)sc2c1CCN(C(C)=O)C2 | . | ? | ? | / | 3.2µM | .
Cn1c2ccccc2c2ncn(CCCN3CCOCC3)c(=O)c21 | . | . | . | . | ? | .[11.4 µM]
COc1ccc(-c2cn3cccnc3n2)cc1NC(=O)c1ccc(Br)o1 | . | . | . | . | 2.5µM | .
Cc1cc(Br)ccc1OCC(=O)N(Cc1nc(-c2ccccc2)no1)C(C)C | 10µM | . | . | . | ? | ?
Cc1cc2c(C)nc(-c3ccccc3)nc2o1 | . | . | . | . | 0.398µM | .
CCOC(=O)c1ccc(Oc2cc(C)nc(SC)n2)cc1 | 3.16µM | . | . | .[7.66 µM] | ? | ?
COc1ccc(C(=O)OCCN2CCOCC2)cc1OC | . | . | . | . | 10µM | .
C/C(=N\O)c1cccc[n+]1Cc1ccccc1 | .[11.4 µM] | .[11.5 µM] | .[11.5 µM] | / | .[7.6 µM] | .[11.4 µM]
O=C(CN1C(=O)COc2ccccc21)N(Cc1cccnc1)Cc1ccccc1F | 10µM | . | . | / | . | ?
